From PubChem BioAssay (EPA / NIEHS)
Records with an inconclusive call do not appear. A structure can be active in one record and inactive in another. Calls of active or inactive are those of the source. The calls were made as follows, unless noted: active = hit-call score of the fitted dose curve at least 0.9, where 1 is the maximum; inconclusive = response in the unintended direction; inactive = score below 0.9.

What was measured:
[1] = target: human Peroxisome Proliferator-activated Receptor alpha (PPARa), PPARA (gene 5465) (UniProt Q07869); experiment: ATG_PPARa_TRANS: Attagene TRANS-FACTORIAL HepG2 Assay for human Peroxisome Proliferator-activated Receptor alpha (PPARa) (AID 2283001);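 as to AC50: potency for gain of reporter signal over DMSO so agonist or activator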
Summary of the method: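 HepG2, transient MRTU transfection, 24 h treatment. RT-PCR → FAM labelling → capillary electrophoresis. Fit vs DMSO, positive direction.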

[2] = target: human Peroxisome Proliferator-activated Receptor delta (PPARd), PPARD (gene 5467) (UniProt Q03181); experiment: ATG_PPARd_TRANS: Attagene TRANS-FACTORIAL HepG2 Assay for human Peroxisome Proliferator-activated Receptor delta (PPARd) (AID 2283002)
Summary of the method: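 Fluorescence from capillary electrophoresis of labelled RT-PCR reporter fragments gives the signal; DMSO sets baseline. Cells: HepG2 transiently carrying GAL4-UAS reporter units plus chimeric nuclear receptor-Gal4 proteins, exposed to chemicals for 24 h.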

[3] = target: Peroxisome proliferator-activated receptor gamma (Homo sapiens) (UniProt P37231); experiment: ATG_PPARg_TRANS: Attagene TRANS-FACTORIAL HepG2 Assay for human Peroxisome Proliferator-activated Receptor-gamma (PPARg) (AID 2283007)
Summary of the method: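 Multiplexed reporter transcription units in HepG2, 24 h dosing, reporter transcripts quantified by fluorescent RT-PCR and capillary electrophoresis. Increase over DMSO scored.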

[4] = target: Nuclear receptor subfamily 1 group I member 2 (Homo sapiens) (UniProt O75469); experiment: ATG_PXR_TRANS: Attagene TRANS-FACTORIAL HepG2 Assay for human Pregnane X Receptor (PXR) (AID 2283008)
Summary of the method: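 Transactivation by exogenous PXR–GAL4 fusion measured as reporter transcript induction after 24 h compound treatment of transfected human HepG2 cells. Read-out via RT-PCR and capillary electrophoresis of labelled fragments, fitted upward relative to DMSO.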

[5] = target: human Retinoic Acid Receptor gamma (RARg), RARG (gene 5916) (UniProt P13631); experiment: ATG_RARg_TRANS: Attagene TRANS-FACTORIAL HepG2 Assay for human Retinoic Acid Receptor gamma (RARg) (AID 2283009)
Summary of the method: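 Transactivation of exogenous RARg-Gal4 fusion measured as reporter transcript induction after 24 h in transfected HepG2 cells. RNA reverse-transcribed, amplified, fluorescently labeled and resolved by capillary electrophoresis; increase relative to DMSO.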

[6] = target: human RAR-related Orphan Receptor beta (RORb), RORB (gene 6096) (UniProt Q92753); experiment: ATG_RORb_TRANS: Attagene TRANS-FACTORIAL HepG2 Assay for human RAR-related Orphan Receptor beta (RORb) (AID 2283010)
Summary of the method: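 Read-out is reporter mRNA induction, quantified by RT-PCR with fluorescent capillary electrophoresis, 24 h post-dose in transiently transfected HepG2 expressing exogenous NR-Gal4 chimera. Activity fitted upward versus DMSO.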

[7] = target: Retinoic acid receptor alpha (Homo sapiens) (UniProt P10276); experiment: ATG_RARa_TRANS: Attagene TRANS-FACTORIAL HepG2 Assay for human Retinoic Acid Receptor alpha (RARa) (AID 2283005)
Summary of the method: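 HepG2 transiently transfected with multiplex GAL4-UAS reporter units including a human RARa–GAL4 chimera; 24 h compound exposure. Reporter mRNA quantified by RT-PCR, 6-FAM labeling and capillary electrophoresis; gain of signal versus DMSO.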

[8] = target: human Retinoic Acid Receptor beta (RARb), RARB (gene 5915) (UniProt P10826); experiment: ATG_RARb_TRANS: Attagene TRANS-FACTORIAL HepG2 Assay for human Retinoic Acid Receptor beta (AID 2283004)
Summary of the method: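 Fluorescent capillary-electrophoresis detection of GAL4-UAS reporter mRNA defines the endpoint, with induction over DMSO-treated wells scored as activity. Transiently transfected human hepatoma HepG2 cells expressing exogenous NR–Gal4 proteins are exposed to test chemicals for 24 h.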

[9] = read-out: Intercellular Adhesion Molecule 1 (ICAM1), ICAM1 (gene 3383); experiment: BSK_3C_ICAM1: BioMAP Diversity Plus: 3C Assay for Intercellular Adhesion Molecule 1 (ICAM1) Biomarker Activity (AID 2283003; active = hit-call score of the fitted dose curve at least 0.9, where 1 is the maximum; inactive = score below 0.9); settings: primary human endothelial cells (HUVEC); actives raise or lower the signal
Summary of the method: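 ELISA readout of ICAM1 in human umbilical vein endothelial cells in the 3C system, taken 24 h post-dose. Gain or loss of signal versus DMSO was fitted in both directions, with SRB total-protein staining run in parallel.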

[10] = BSK_3C_Proliferation: Cell Proliferation Assessment in the BioMAP Diversity Plus: 3C Assay (AID 2283006; active = hit-call score of the fitted dose curve at least 0.9, where 1 is the maximum; inactive = score below 0.9;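 as to AC50: potency may reflect either rise or fall in cell number versus DMSO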); settings: primary human endothelial cells (HUVEC)
Summary of the method: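 Proliferation as total protein: sulforhodamine B (0.1%) stain of TCA-fixed subconfluent human umbilical vein endothelial cells, absorbance 560 nm, 48 h after dosing. Activity fitted in both directions against DMSO baseline.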

Measured: AC50

Chain of human Peroxisome Proliferator-activated Receptor alpha (PPARa), PPARA (gene 5465) (Q07869 whole entry, looked up): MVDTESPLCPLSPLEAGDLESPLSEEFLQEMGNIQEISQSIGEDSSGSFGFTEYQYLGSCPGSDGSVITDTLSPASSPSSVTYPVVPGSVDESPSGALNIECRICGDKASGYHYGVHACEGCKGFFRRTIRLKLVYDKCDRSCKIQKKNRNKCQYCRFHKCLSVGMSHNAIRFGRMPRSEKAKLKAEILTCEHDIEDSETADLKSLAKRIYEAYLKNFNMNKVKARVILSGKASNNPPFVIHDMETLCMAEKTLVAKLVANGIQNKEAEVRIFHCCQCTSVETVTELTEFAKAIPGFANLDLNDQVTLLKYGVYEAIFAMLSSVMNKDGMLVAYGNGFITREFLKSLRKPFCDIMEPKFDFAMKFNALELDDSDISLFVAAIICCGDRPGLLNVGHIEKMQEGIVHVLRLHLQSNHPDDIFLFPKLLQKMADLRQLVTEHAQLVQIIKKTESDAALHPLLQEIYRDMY
Chain of human Peroxisome Proliferator-activated Receptor delta (PPARd), PPARD (gene 5467) (Q03181 whole entry, looked up, the tested form may be a part): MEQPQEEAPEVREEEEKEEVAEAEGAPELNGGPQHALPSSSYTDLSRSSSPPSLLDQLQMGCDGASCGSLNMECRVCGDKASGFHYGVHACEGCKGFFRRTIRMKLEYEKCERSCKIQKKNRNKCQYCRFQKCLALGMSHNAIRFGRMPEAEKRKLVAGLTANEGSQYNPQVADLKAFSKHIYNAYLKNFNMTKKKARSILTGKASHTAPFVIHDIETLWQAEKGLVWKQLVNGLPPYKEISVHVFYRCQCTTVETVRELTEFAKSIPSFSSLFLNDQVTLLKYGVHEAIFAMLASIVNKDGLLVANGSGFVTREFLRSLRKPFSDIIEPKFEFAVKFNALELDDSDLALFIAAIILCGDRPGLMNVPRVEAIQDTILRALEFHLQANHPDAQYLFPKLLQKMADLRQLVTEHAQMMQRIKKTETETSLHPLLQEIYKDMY
Chain of Nuclear receptor subfamily 1 group I member 2 (Homo sapiens) (O75469 whole entry, looked up, the tested form may be a part): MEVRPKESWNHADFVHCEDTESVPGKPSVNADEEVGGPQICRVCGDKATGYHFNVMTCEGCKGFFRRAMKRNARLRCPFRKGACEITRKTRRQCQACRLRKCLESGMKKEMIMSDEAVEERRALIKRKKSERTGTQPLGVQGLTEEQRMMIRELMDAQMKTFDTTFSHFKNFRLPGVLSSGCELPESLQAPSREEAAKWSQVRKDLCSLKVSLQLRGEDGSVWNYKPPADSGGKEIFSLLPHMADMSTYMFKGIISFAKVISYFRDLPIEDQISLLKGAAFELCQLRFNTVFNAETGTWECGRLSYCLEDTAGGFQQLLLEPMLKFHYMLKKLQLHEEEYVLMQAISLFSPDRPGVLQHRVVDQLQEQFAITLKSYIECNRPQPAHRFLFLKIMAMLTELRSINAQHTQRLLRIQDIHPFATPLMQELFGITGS
Chain of Peroxisome proliferator-activated receptor gamma (Homo sapiens) (P37231 whole entry, looked up): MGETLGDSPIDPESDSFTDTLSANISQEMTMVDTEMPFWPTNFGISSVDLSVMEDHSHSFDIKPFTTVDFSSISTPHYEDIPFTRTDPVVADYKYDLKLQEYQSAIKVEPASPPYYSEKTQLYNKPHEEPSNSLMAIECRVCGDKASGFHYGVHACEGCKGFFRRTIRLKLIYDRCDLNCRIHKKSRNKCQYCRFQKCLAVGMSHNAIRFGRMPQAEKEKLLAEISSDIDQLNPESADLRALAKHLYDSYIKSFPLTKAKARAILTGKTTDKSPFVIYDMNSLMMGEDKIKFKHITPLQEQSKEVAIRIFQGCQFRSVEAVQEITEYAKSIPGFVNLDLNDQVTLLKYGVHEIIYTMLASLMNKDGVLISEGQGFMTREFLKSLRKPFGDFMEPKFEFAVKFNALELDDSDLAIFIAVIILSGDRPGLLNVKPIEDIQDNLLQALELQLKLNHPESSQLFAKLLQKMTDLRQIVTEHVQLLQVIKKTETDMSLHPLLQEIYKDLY
Chain of human Retinoic Acid Receptor gamma (RARg), RARG (gene 5916) (P13631 whole entry, looked up, the tested form may be a part): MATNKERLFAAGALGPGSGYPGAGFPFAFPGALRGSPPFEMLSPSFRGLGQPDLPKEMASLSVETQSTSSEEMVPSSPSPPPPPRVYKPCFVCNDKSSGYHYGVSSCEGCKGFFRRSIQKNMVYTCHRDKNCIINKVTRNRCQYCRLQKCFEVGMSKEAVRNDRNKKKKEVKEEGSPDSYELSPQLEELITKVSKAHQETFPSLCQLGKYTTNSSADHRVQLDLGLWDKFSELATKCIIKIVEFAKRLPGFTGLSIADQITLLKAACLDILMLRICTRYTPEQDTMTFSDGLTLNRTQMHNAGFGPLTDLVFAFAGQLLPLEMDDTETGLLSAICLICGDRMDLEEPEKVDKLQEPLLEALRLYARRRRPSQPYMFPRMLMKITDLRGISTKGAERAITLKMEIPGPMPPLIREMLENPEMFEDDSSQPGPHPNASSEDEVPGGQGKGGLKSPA
Chain of Retinoic acid receptor alpha (Homo sapiens) (P10276 whole entry, looked up, the tested form may be a part): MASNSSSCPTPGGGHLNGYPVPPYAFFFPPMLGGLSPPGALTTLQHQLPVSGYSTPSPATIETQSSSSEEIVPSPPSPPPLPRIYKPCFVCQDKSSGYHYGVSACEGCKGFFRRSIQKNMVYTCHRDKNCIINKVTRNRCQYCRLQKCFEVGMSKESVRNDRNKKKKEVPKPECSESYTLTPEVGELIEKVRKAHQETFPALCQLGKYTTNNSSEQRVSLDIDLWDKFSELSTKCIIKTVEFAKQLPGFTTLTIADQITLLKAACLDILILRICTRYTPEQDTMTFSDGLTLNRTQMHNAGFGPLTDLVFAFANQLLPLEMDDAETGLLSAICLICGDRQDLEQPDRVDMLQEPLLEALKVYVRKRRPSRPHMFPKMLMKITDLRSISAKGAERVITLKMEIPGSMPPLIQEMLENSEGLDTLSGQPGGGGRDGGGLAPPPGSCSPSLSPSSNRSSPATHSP
Chain of human RAR-related Orphan Receptor beta (RORb), RORB (gene 6096) (Q92753 whole entry, looked up, the tested form may be a part): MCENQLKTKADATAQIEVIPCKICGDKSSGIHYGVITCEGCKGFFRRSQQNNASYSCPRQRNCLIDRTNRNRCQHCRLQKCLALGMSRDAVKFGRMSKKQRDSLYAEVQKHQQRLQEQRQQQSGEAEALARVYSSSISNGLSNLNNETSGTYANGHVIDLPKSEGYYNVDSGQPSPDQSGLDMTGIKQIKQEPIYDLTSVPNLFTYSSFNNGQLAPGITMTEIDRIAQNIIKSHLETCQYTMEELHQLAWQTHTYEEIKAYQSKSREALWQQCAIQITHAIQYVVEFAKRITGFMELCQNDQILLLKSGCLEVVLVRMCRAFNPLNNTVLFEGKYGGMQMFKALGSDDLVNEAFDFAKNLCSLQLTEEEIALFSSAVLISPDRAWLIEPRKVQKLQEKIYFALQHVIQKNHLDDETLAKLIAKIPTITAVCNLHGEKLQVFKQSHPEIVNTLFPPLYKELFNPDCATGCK
Chain of human Retinoic Acid Receptor beta (RARb), RARB (gene 5915) (P10826 whole entry, looked up, the tested form may be a part): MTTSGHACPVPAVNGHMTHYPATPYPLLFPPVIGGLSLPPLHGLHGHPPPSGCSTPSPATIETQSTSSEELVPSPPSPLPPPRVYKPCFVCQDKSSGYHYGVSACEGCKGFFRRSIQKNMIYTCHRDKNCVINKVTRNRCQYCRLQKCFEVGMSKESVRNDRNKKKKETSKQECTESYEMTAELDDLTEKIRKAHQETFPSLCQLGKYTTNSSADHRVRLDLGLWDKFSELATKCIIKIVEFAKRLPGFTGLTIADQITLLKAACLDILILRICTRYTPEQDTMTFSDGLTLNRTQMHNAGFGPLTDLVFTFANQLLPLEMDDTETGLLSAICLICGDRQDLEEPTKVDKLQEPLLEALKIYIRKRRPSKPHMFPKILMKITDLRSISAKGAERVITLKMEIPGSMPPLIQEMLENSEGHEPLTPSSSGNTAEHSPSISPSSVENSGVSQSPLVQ

Nc1ccc(NCCO)c([N+](=O)[O-])c1
inactive: [1] | [2] | [3] | [4] | [5] | [6]

C[Si](C)(C)O[Si](C)(C)C
inactive: [1] | [2] | [7] | [6]

Cc1c(OCC(F)(F)F)ccnc1CS(=O)c1nc2ccccc2[nH]1 (configuration not stated)
active: [3] 23.7 µM
inactive: [1] | [2]

CCOC(=O)COC(=O)c1cc(Oc2ccc(C(F)(F)F)cc2Cl)ccc1[N+](=O)[O-]
inactive: [2] | [5]
active: [1] 14.5 µM | [3] 11.1 µM | [4] 22.2 µM

CCCCC(CC)COC(=O)c1ccc(O)cc1 (configuration not stated)
active: [4] 20.7 µM
inactive: [1] | [2] | [7] | [6]

C=C(C)C(=O)OCCOC1CC2CC1C1C=CCC21 (configuration not stated)
inactive: [1] | [2] | [3] | [4]

CC(Oc1cc(Cl)ccc1Cl)C(=O)O (configuration not stated)
inactive: [1] | [2] | [3] | [4]

C[C@H]1O[C@@H](O[C@H]2[C@@H](O)C[C@H](O[C@H]3[C@@H](O)C[C@H](O[C@H]4CC[C@@]5(C)[C@H](CC[C@@H]6[C@@H]5C[C@@H](O)[C@]5(C)[C@@H](C7=CC(=O)OC7)CC[C@]65O)C4)O[C@@H]3C)O[C@@H]2C)C[C@H](O)[C@@H]1O
inactive: [1] | [2] | [7] | [3] | [4] | [5] | [6]

CCOC(=O)[C@@H](C)Oc1ccc(Oc2nc3ccc(Cl)cc3o2)cc1
inactive: [1] | [2] | [4]
active: [3] 39.2 µM

CN(C)c1ccncc1
inactive: [1] | [2] | [7] | [4]

Cc1ncc([N+](=O)[O-])n1CCO
inactive: [1] | [2] | [8] | [4] | [6]

NCC1CCCC(CN)C1 (configuration not stated)
inactive: [1] | [2] | [4]

CCCCCCCC(=O)OCC(O)CO (configuration not stated)
inactive: [1] | [2] | [7] | [3] | [4] | [5]

COc1cc([C@@H]2c3cc4c(cc3[C@@H](O[C@@H]3O[C@@H]5CO[C@@H](C)O[C@H]5[C@H](O)[C@H]3O)[C@H]3COC(=O)[C@H]23)OCO4)cc(OC)c1O
inactive: [1] | [2] | [3] | [6]

COC(=O)c1ccc([N+](=O)[O-])cc1
inactive: [1] | [2] | [3] | [6]

Cc1cccc(Nc2ccccc2)c1
active: [3] 85.4 µM
inactive: [1] | [2] | [4]

CCCCCCCCC=CCCCCCCCC1=NCCN1CCO
inactive: [1] | [2] | [7] | [3] | [5] | [6]

CN(C)c1cccc(O)c1
active: [4] 5.57 µM
inactive: [1] | [2] | [3] | [6]

Cc1cc(=O)oc2cc(N(C)C)ccc12
inactive: [1] | [2] | [4]

CC(CN=Cc1ccccc1O)N=Cc1ccccc1O (configuration not stated)
inactive: [1] | [9] | [8] | [10]
active: [10] 3.97 µM | [3] 72.2 µM
